Active and inactive are the calls of the source. The rule behind the calls is not given here.
Test: inhibition of Brca1/Bard1 split-luciferase complementation, confirmation, counter-screen for Mdm2/MdmX interaction inhibitor project, luminescence, single concentration (AID 504668)
Details: Brca1/Bard1 bimolecular luciferase complementation counterscreen, at 8 µM, hits give high values

Structure (SMILES) | inhibition
O=C(Nc1ccncc1NC(=O)c1cccc([N+](=O)[O-])c1)c1cccc([N+](=O)[O-])c1 | 31% (active)
CCCOCc1ccc(O)c2ncccc12 | 27.6% (active)
C/C(=N\NC(=O)c1ccc(Cl)c(Cl)c1)c1ccccn1 | 25.9% (active)
O=C(CCl)c1ccc2c(c1)CCN2C(=O)C1CC1 | 27% (active)
c1ccc(CCc2nn3c(-c4ccncc4)nnc3s2)cc1 | 33.7% (active)
CN(C)C1CCN(Cc2cc(COCc3ccccc3)c3cccnc3c2O)C1 (centres undefined) | 32.8% (active)
Oc1ccc(COCc2ccccc2)c2cccnc12 | 28.7% (active)
COc1ccc(/C=C2/SC(=S)N(CCCC(=O)Nc3cccc(O)c3)C2=O)cc1 | 28.6% (active)
Oc1c(CN2CCN(c3ccccn3)CC2)cc(Cl)c2cccnc12 | 28% (active)
Cc1ccc(-c2csc(NC3OC(=O)c4ccccc43)n2)cc1 (centres undefined) | 23.7% (active)
O=C(Nc1ccc(Cl)c(Cl)c1)Nc1ccc(Br)cc1F | 35.2% (active)
O=C1c2cccc3c([N+](=O)[O-])ccc(c23)C(=O)N1c1nccs1 | 27% (active)
CCCC(=O)NC(c1ccco1)c1cc(Cl)c2cccnc2c1O (centres undefined) | 23.3% (active)
O=C(CSc1nnnn1-c1ccccc1)Nc1nsc(-c2ccccc2)n1 | 27.7% (active)
CC(=O)O[C@@H]1C[C@H]2C(C)(C)C(=O)C=C[C@]2(C)[C@H]2CC[C@@]3(C)[C@H](c4ccoc4)OC(=O)[C@H]4O[C@]43[C@@]21C | 33.8% (active)
CCn1c(C)cc(C(=O)CN2C(=O)c3ccccc3S2(=O)=O)c1C | 23.2% (active)
CCOC(=O)c1c(-c2ccccc2)oc2ccc(OCC(O)CN(C)C)cc12 (centres undefined) | 32.5% (active)
COc1ccc(NC(=O)CSc2nc3c(sc4ccccc43)c(=O)n2CCCN2CCCC2)cc1 | 23.1% (active)
O=[N+]([O-])c1ccccc1C1Nc2cccc3cccc(c23)N1 | 26.9% (active)
N=c1n(CCN2CCCCC2)c2ccccc2n1CC(O)c1cccc(Br)c1 (centres undefined) | 34.4% (active)

Structure (SMILES) | inhibition
Cn1nc(-c2ccccn2)nc2c(=O)n(C)c(=O)nc1-2 | 33.8% (active)
CS(=O)(=O)Nc1ccccc1C(=O)Nc1cc(Cl)cc(Cl)c1 | 28.3% (active)
O=c1c2ccccc2nc(COc2ccccc2)n1/N=C/c1ccc(O)cc1O | 31% (active)
CCn1c(-c2ccc(C)cc2)nn(CC(=O)NCCc2ccccc2)c1=S | 31.4% (active)
C(=N\Nc1nc2ccccc2[nH]1)/c1cccc2nccnc12 | 31.8% (active)
CN1C2CCC1/C(=C\c1ccccc1F)C(=O)/C2=C/c1ccccc1F | 35.1% (active)
COc1ccc(N2C(=O)N3[C@H](c4cccc(C)c4)[C@@H]4C(=O)N(Cc5ccccc5)C(=O)[C@@H]4[C@]3(Cc3ccccc3)C2=O)cc1 | 35.6% (active)
COC(=O)[C@@]1(Cc2ccccc2)[C@H]2C(=O)N(Cc3ccccc3)C(=O)[C@H]2[C@H]2CN=C(SCc3ccccc3)N21 | 34.6% (active)
COc1ccc(-n2nc(C(=O)c3cccs3)cc(-c3nc4ccccc4[nH]3)c2=N)cc1 | 30.8% (active)
Oc1ccc(CNc2ccc(F)cc2)c2cccnc12 | 36% (active)
CN1CCN(C(c2ccc(C(F)(F)F)cc2)c2ccc3cccnc3c2O)CC1 (centres undefined) | 27.9% (active)
O=C(CCc1ccccc1)N/N=C/c1cc(Br)ccc1O | 26.9% (active)
CCN1/C(=C/c2ccc3cccc(C)c3[n+]2CC)Sc2ccccc21 | 26.4% (active)
Cc1ccc(-n2nc(C)c3c(C)c(CCC(=O)Nc4ccc(CN5CCCC5)cc4)c(C)nc32)cc1 | 25.5% (active)
CC(=O)Nc1nc(C)c(-c2csc(Nc3cccc([N+](=O)[O-])c3)n2)s1 | 35.6% (active)
CCC(NC(=O)Nc1nnc(C(F)(F)F)s1)(C(F)(F)F)C(F)(F)F | 26.3% (active)
CC(C)(C)C(=O)N1CCN(c2ccc(NC(=O)c3ccc([N+](=O)[O-])o3)cc2)CC1 | 30.5% (active)
O=C(NC(CSCc1ccccc1)C(=O)N/N=C/c1ccc(O)cc1O)c1ccc([N+](=O)[O-])cc1 (centres undefined) | 34.3% (active)
O=C(N/N=C/c1cc(Br)ccc1O)c1ccccc1Cl | 35.3% (active)

— PubChem BioAssay
